RE007 growth inh = less growth of the S. pombe RE007 Vpr strain; S. pombe RE007 Vpr strain, BacTiter-Glo ATP luminescence, 24 h; Potency, µM (top dose mostly 92.2 µM), most hits filed as inhibitors; 360,000 tested, 0.21% active; active = well fitted falling curve with a large enough effect; inconclusive = small, poorly fitted or top-dose-only effect; inactive = no such curve, though single readings can be large or run the other way; note: nearly all actives have a fitted effect of over 50% in size
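Fission yeast RE007 carrying one integrated HIV-1 vpr copy, seeded at OD 0.01 in PMG+AL medium with 23 nL pinned compound. Grown 24 h at 30 degrees; viability read by BacTiter-Glo luminescence after 5 min.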
Shiga inhibitor = blocks Shiga toxin action in Vero cells; inhibition, % at 38.7 µM; AID 2315; 290,000 tested, 9.2% active; Vero cells, Shiga toxin protein synthesis inhibition reporter; in the data active = inhibition mostly above about 28%, no sharp cut-off; inactive = mostly below about 43%
Cycloheximide cs = affects cycloheximide protein synthesis inhibition readout, counter-screen. cell reporter, cycloheximide protein synthesis inhibition counterscreen. max response, %. 300,000 tested, 12% active. AID 2314; in the data active = max response mostly above about 13%, no sharp cut-off; inactive = mostly below about 14%; note: read at 38.3 µM for the half of the compounds with a filed dose
FBPA Giardia inh = Giardia lamblia aldolase inhibition; 290,000 tested, 0.71% active; Potency, µM (highest dose often 59.6 µM), usual class: inhibitors; A8B2U2; AID 2451; purified Giardia FBPA; note: nearly all actives have a fitted effect of over 55% in size
Target sequence (A8B2U2 whole entry, looked up): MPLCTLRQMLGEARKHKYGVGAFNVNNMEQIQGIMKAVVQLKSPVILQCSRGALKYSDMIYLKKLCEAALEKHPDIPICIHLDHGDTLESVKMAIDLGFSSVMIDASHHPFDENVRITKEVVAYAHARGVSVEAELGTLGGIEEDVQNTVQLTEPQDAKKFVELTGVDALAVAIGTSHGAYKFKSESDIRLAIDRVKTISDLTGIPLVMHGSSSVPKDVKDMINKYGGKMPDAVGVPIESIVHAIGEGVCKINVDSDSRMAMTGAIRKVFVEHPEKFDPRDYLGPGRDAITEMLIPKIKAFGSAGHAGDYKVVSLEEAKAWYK
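Giardia FBPA (40 nM reagent) was preincubated 10 min at RT with compound (up to 57.5 uM final), then substrate plus GAPDH/TPI/NAD/arsenate coupling system with diaphorase/resazurin was added; resorufin fluorescence (525/598 nm) was read after 20 min.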
LmPK inh = inhibitors of Leishmania mexicana pyruvate kinase; Q27686; purified LmPK, Kinase-Glo ATP luminescence, 1 h; Potency, µM (highest dose often 57.5 µM), actives largely listed as inhibitors; 290,000 tested, 0.37% active
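Screened at intermediate enzyme activity to detect both inhibitors and activators: LmPK at 0.1 nM, with a 0.5 nM enzyme column as activation reference. PEP 0.5 mM, ADP 0.1 mM; ATP detected by luminescence after 1 h.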
TbPYK inhibitor = T. brucei pyruvate kinase inhibition; TbPYK enzyme, Kinase-Glo Plus ATP luminescence, 45 min; 410,000 tested, 0.12% active; Potency, µM (doses to about 76.8 µM), most hits filed as inhibitors; note: nearly all actives have a fitted effect of over 50% in size
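Enzyme and substrate buffer are dispensed first and compound is pin-transferred. ADP at 130 uM final then starts the reaction, which runs 45 min at room temperature. Detection reagent is added for 10 min before luminescence is imaged.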
A number is an active result; ! = not confirmed by another sample; [ ] = dose if it differs, or a comment. The sample as a whole holds a higher share of hits than the screen did. Unless noted, calls come from the whole dose curve; as a rule, active = well fitted curve in the direction sought with a large enough effect; inconclusive = small, poorly fitted or top-dose-only effect, or another doubt; inactive = no such curve, though single readings can be large; an effect the other way counts as inactive or inconclusive.

Results for Nc1nc(CSCc2ccccc2)nc(N2CCOCC2)n1 ?
RE007 growth inh: inactive; Shiga inhibitor: 46; Cycloheximide cs: 46; FBPA Giardia inh: inactive; LmPK inh: inactive; TbPYK inhibitor: inactive

What do the screens show for `COC(=O)NC(c1ccccc1)c1c[nH]c2ccccc12` (centres undefined)?
FBPA Giardia inh: inactive

Results for COC(=O)C(C(C)C)N1CC(=O)c2ccccc2S1(=O)=O (centres undefined) ?
Shiga inhibitor: inactive; Cycloheximide cs: inactive; FBPA Giardia inh: inactive

How did Cc1ccccc1Nc1ncc(C#N)c(N)n1 do in these assays?
RE007 growth inh: inactive; Shiga inhibitor: 33; Cycloheximide cs: inactive; FBPA Giardia inh: inactive; LmPK inh: inactive; TbPYK inhibitor: inactive

What do the screens show for `CCCCCCCSc1nnc(-c2ccccc2N)c(=O)[nH]1`?
RE007 growth inh: inconclusive; Shiga inhibitor: inactive; Cycloheximide cs: inactive; FBPA Giardia inh: inactive; LmPK inh: inactive; TbPYK inhibitor: inactive

How did O=C(/C=C/c1cccc(F)c1)N1CCN(c2ccccn2)CC1 do in these assays?
RE007 growth inh: inactive; Shiga inhibitor: 43; Cycloheximide cs: 22; FBPA Giardia inh: inactive; LmPK inh: inactive; TbPYK inhibitor: inactive

Results for O=C(NCCCn1ccnc1)c1cc2ccccc2oc1=O ?
RE007 growth inh: inactive; Shiga inhibitor: inactive; Cycloheximide cs: 13; FBPA Giardia inh: inactive; LmPK inh: inactive; TbPYK inhibitor: inactive

What do the screens show for `N#CCCN1CCN(C(=S)c2ccc(-c3ccc(Cl)cc3)o2)CC1`?
RE007 growth inh: inactive; Shiga inhibitor: 90.6; Cycloheximide cs: 27.9; FBPA Giardia inh: inactive; LmPK inh: inactive; TbPYK inhibitor: inactive

Results for c1ccc(Nc2nc(-c3ccccn3)cs2)cc1 ?
RE007 growth inh: inconclusive; Shiga inhibitor: 108; Cycloheximide cs: 41; FBPA Giardia inh: inactive; LmPK inh: inactive; TbPYK inhibitor: inactive

How did C/C(=N\Nc1ccc(Cl)c(C(=O)O)c1)c1ccccn1 do in these assays?
RE007 growth inh: inactive; Shiga inhibitor: 137.6; Cycloheximide cs: 94.3; FBPA Giardia inh: inconclusive; LmPK inh: inactive; TbPYK inhibitor: inactive

Results for Cc1c(Cl)cccc1NC(=S)NC1CCCC1 ?
RE007 growth inh: inactive; Shiga inhibitor: inactive; Cycloheximide cs: inactive; FBPA Giardia inh: inactive; LmPK inh: inactive; TbPYK inhibitor: inactive

How did CCOC(=O)c1nn(-c2ccc(C)cc2)cc1O do in these assays?
RE007 growth inh: inactive; Shiga inhibitor: 76; Cycloheximide cs: 55; FBPA Giardia inh: inactive; LmPK inh: inactive; TbPYK inhibitor: inactive

What do the screens show for `CCn1c(CNC(=O)C23CC4CC(CC(C4)C2)C3)nnc1SCC(=O)Nc1ccc(F)cc1`?
TbPYK inhibitor: inactive

How did COCCCNC(=O)Cn1nnc(-c2ccc(NC(=O)c3ccccc3F)cc2)n1 do in these assays?
RE007 growth inh: inactive; Shiga inhibitor: 48; Cycloheximide cs: 26; FBPA Giardia inh: inactive; LmPK inh: inactive; TbPYK inhibitor: inactive

What do the screens show for `CCOC(=O)Cc1csc(N/N=C\c2ccccc2OC)n1`?
RE007 growth inh: inactive; Shiga inhibitor: 50.4; Cycloheximide cs: 23.9; FBPA Giardia inh: inactive; LmPK inh: inactive; TbPYK inhibitor: inactive

Results for Cc1ccc(C(=O)Nc2ccc3cn[nH]c3c2)cc1S(=O)(=O)N1CCOCC1 ?
RE007 growth inh: inactive; Shiga inhibitor: 49; Cycloheximide cs: 21; FBPA Giardia inh: inactive; LmPK inh: inactive; TbPYK inhibitor: inactive

How did CCC[C@H](NC(=O)[C@H](CC(C)C)N(C)C(=O)CNC(=O)[C@@H](NC(=O)[C@H](Cc1ccccc1)NC(=O)[C@H](CCCCN)NC(=O)[C@@H](N)CC(=O)O)C(C)C)C(N)=O do in these assays?
Shiga inhibitor: inactive; Cycloheximide cs: inactive; FBPA Giardia inh: inactive

Results for O=C(Cc1nc2ccccc2[nH]1)c1ccc(Cl)cc1 ?
RE007 growth inh: inconclusive; Shiga inhibitor: 62; Cycloheximide cs: 23; FBPA Giardia inh: inactive; LmPK inh: inactive; TbPYK inhibitor: inactive

What do the screens show for `CCNC(=S)NNC(=O)c1nn(C)c(C)c1Cl`?
RE007 growth inh: inactive; Shiga inhibitor: 82.5; Cycloheximide cs: inactive; FBPA Giardia inh: inactive; LmPK inh: inactive; TbPYK inhibitor: inactive

How did CCc1nnc(SCc2cccc(F)c2)c2cc3sc(C)cc3n12 do in these assays?
TbPYK inhibitor: inactive

Results for CCOC(=O)c1ccc(NC(=O)C2=C(C)C(=O)OC23CCN(C(C)=O)CC3)cc1 ?
TbPYK inhibitor: inactive[15.4 µM]

How did CCn1c(/C=C/c2cc[n+](C)cc2)nc2ccccc21 do in these assays?
RE007 growth inh: inactive; Shiga inhibitor: inactive; Cycloheximide cs: inactive; FBPA Giardia inh: inactive; LmPK inh: inactive; TbPYK inhibitor: inactive

Results for O=C(NC(N1CCOCC1)C(Cl)(Cl)Cl)c1ccco1 (centres undefined) ?
RE007 growth inh: inactive; Shiga inhibitor: 128.5; Cycloheximide cs: 70.4; FBPA Giardia inh: inactive; LmPK inh: inactive; TbPYK inhibitor: inactive

Results for O=C(COC(=O)c1ccccc1Nc1ccccc1)NCc1ccco1 ?
RE007 growth inh: inactive; Shiga inhibitor: inactive; Cycloheximide cs: 16.2; FBPA Giardia inh: inactive; LmPK inh: inactive; TbPYK inhibitor: inactive

What do the screens show for `C#C[C@]1(O)CC[C@@H]2[C@H]3CCC4=CC(=O)CC[C@H]4[C@H]3C(=C)C[C@@]21CC`?
TbPYK inhibitor: inactive

What do the screens show for `CCCCOc1cccc(NC(=O)CSc2nccn2C)c1`?
RE007 growth inh: inactive; Shiga inhibitor: inactive; Cycloheximide cs: 8.8; FBPA Giardia inh: inactive; LmPK inh: inactive; TbPYK inhibitor: inactive

Results for CC1=NN(C(N)=S)C(=O)C1N=Nc1ccc(O)cc1 (centres undefined) ?
RE007 growth inh: inactive; Shiga inhibitor: 32.4; Cycloheximide cs: 23.6; FBPA Giardia inh: inactive; LmPK inh: inactive; TbPYK inhibitor: inactive

Results for COC(=O)[C@@]1(Cc2ccccc2)[C@H]2c3cc(C(=O)N4CCCC4)n(Cc4cc(F)cc5c4OCOC5)c3C[C@H]2CN1C(=O)c1ccccc1 ?
FBPA Giardia inh: inactive

What do the screens show for `COc1ccc(CCc2nc(C)ccc2O)cc1`?
RE007 growth inh: inactive; Shiga inhibitor: active!; Cycloheximide cs: 37; FBPA Giardia inh: inactive; LmPK inh: inactive; TbPYK inhibitor: inactive

What do the screens show for `Cc1ccc(N/C=C/C(=O)c2ccccc2)cc1Br`?
RE007 growth inh: inactive; Cycloheximide cs: 54.0; FBPA Giardia inh: inactive; LmPK inh: inactive; TbPYK inhibitor: inactive

What do the screens show for `Cc1ccc(C(=O)N/N=C/c2ccc(-c3cccc(Cl)c3)o2)cn1`?
RE007 growth inh: inactive; Shiga inhibitor: inactive; Cycloheximide cs: inactive; FBPA Giardia inh: inactive; LmPK inh: inactive; TbPYK inhibitor: inactive

Results for COc1ccc(N2CSC3=C(C#N)C(c4ccc(OC)c(OC)c4)CC(=O)N3C2)c(OC)c1 (centres undefined) ?
RE007 growth inh: inactive; Shiga inhibitor: inactive; Cycloheximide cs: inactive; FBPA Giardia inh: 1.4µM; LmPK inh: inactive; TbPYK inhibitor: 7.9µM

How did Nc1nc(SCC(=O)Nc2ccc(OCc3ccccc3)cc2)n[nH]1 do in these assays?
RE007 growth inh: inactive; Shiga inhibitor: 57.5; Cycloheximide cs: 27.9; FBPA Giardia inh: inactive; LmPK inh: inactive; TbPYK inhibitor: inactive

Screens as filed in PubChem.
